# From PubChem BioAssay AID1159580 (chemical genetic matrix, 2015)
# Out of some 5,500 compounds screened, about 2,000 (36%) were called active. Not shown: some 18% with an inconclusive outcome. This is one part of the list. A number with no mark means an inactive call. No stated cut-off is given here; in the data, active means normalized growth mostly below about 0.91 (no sharp cut-off); inconclusive means no clear call, values can overlap the other calls; inactive means mostly above about 0.92.
# Experiment: chemical genetic growth profiling, strain panel (AID 1159580);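 further: tested at 20 µM; growth read once vehicle control cultures reached saturation at 30 °C; 1 = growth at the plate median or of vehicle wells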
# Conditions: growth OD
# [1] = S. cerevisiae deletion strains, locus YDL101C, strain DUN1, stronger effect = lower value
# [2] = S. cerevisiae deletion strains, locus YHR030C, strain SLT2, stronger effect = lower value
structure (smiles),measurement,setting,value
O=C(CSCc1c(F)cccc1Cl)Nc1ccc(F)c(Cl)c1,normalized growth,"S. cerevisiae deletion strains, locus YAL013W, strain DEP1, stronger effect = lower value",0.883 (active)
same,normalized growth,"S. cerevisiae deletion strains, locus YBR229C, strain ROT2, stronger effect = lower value",0.834 (active)
same,normalized growth,"S. cerevisiae deletion strains, locus YCL061C, strain MRC1, stronger effect = lower value",0.869 (active)
same,normalized growth,[1],0.956
same,normalized growth,"S. cerevisiae deletion strains, locus YDR150W, strain NUM1, stronger effect = lower value",0.83
same,normalized growth,"S. cerevisiae deletion strains, locus YEL061C, strain CIN8, stronger effect = lower value",0.881 (active)
same,normalized growth,"S. cerevisiae deletion strains, locus YGR078C, strain PAC10, stronger effect = lower value",0.872 (active)
same,normalized growth,"S. cerevisiae deletion strains, locus YGR229C, strain SMI1, stronger effect = lower value",0.913 (active)
same,normalized growth,[2],0.194 (active)
same,normalized growth,"S. cerevisiae deletion strains, locus YHR087W, strain rtc3, stronger effect = lower value",0.811 (active)
same,normalized growth,"S. cerevisiae deletion strains, locus YJL187C, strain SWE1, stronger effect = lower value",0.875 (active)
same,normalized growth,"S. cerevisiae deletion strains, locus YJR043C, strain POL32, stronger effect = lower value",0.909 (active)
same,normalized growth,"S. cerevisiae deletion strains, locus YJR075W, strain HOC1, stronger effect = lower value",0.794 (active)
same,normalized growth,"S. cerevisiae deletion strains, locus YKL190W, strain CNB1, stronger effect = lower value",0.802 (active)
same,normalized growth,"S. cerevisiae deletion strains, locus YLR039C, strain RIC1, stronger effect = lower value",0.607 (active)
same,normalized growth,"S. cerevisiae deletion strains, locus YLR058C, strain SHM2 (second series), stronger effect = lower value",0.908 (active)
same,normalized growth,"S. cerevisiae deletion strains, locus YLR085C, strain ARP6, stronger effect = lower value",0.561 (active)
same,normalized growth,"S. cerevisiae deletion strains, locus YLR262C, strain YPT6, stronger effect = lower value",0.595 (active)
same,normalized growth,"S. cerevisiae deletion strains, locus YML094W, strain GIM5, stronger effect = lower value",0.826 (active)
same,normalized growth,"S. cerevisiae deletion strains, locus YMR219W, strain ESC1, stronger effect = lower value",0.891 (active)
same,normalized growth,"S. cerevisiae deletion strains, locus YNL128W, strain TEP1, stronger effect = lower value",0.928
same,normalized growth,"S. cerevisiae deletion strains, locus YNL153C, strain GIM3, stronger effect = lower value",0.935
same,normalized growth,"S. cerevisiae deletion strains, locus YNL298W, strain CLA4 (second series), stronger effect = lower value",0.773 (active)
same,normalized growth,"S. cerevisiae deletion strains, locus YNL322C, strain KRE1, stronger effect = lower value",0.946
same,normalized growth,"S. cerevisiae deletion strains, locus YNR030W, strain Alg12, stronger effect = lower value",0.752 (active)
same,normalized growth,"S. cerevisiae deletion strains, locus YOL006C, strain TOP1, stronger effect = lower value",0.953
same,normalized growth,"S. cerevisiae deletion strains, locus YPL055C, strain LGE1, stronger effect = lower value",0.75 (active)
same,normalized growth,"S. cerevisiae deletion strains, locus YPL241C, strain CIN2, stronger effect = lower value",0.781 (active)
same,normalized growth,"S. cerevisiae deletion strains, locus YPR135W, strain CTF4, stronger effect = lower value",0.441 (active)
same,normalized growth,"S. cerevisiae strains, strain wild type, stronger effect = lower value",0.87 (active)
S=C(Nc1ccc(Cl)cc1)SCc1c(Cl)cccc1Cl,normalized growth,"S. cerevisiae deletion strains, locus YAR019C, strain CDC15, stronger effect = lower value",0.976
same,normalized growth,"S. cerevisiae deletion strains, locus YBL105C, strain PKC1, stronger effect = lower value",0.984
same,normalized growth,"S. cerevisiae deletion strains, locus YBR135W, strain CKS1, stronger effect = lower value",0.977
same,normalized growth,"S. cerevisiae deletion strains, locus YBR136W, strain MEC1, stronger effect = lower value",0.996
same,normalized growth,"S. cerevisiae deletion strains, locus YBR160W, strain CDC28, stronger effect = lower value",0.987
same,normalized growth,"S. cerevisiae deletion strains, locus YDL017W, strain CDC7, stronger effect = lower value",0.984
same,normalized growth,"S. cerevisiae deletion strains, locus YDL028C, strain MPS1, stronger effect = lower value",0.985
same,normalized growth,[1],0.993
same,normalized growth,"S. cerevisiae deletion strains, locus YDL108W, strain KIN28, stronger effect = lower value",0.997
same,normalized growth,"S. cerevisiae deletion strains, locus YDL132W, strain cdc53, stronger effect = lower value",0.979
same,normalized growth,"S. cerevisiae deletion strains, locus YDL214C, strain PRR2, stronger effect = lower value",0.96
same,normalized growth,"S. cerevisiae deletion strains, locus YDR052C, strain DBF4, stronger effect = lower value",0.989
same,normalized growth,"S. cerevisiae deletion strains, locus YDR054C, strain cdc34, stronger effect = lower value",0.978
same,normalized growth,"S. cerevisiae deletion strains, locus YDR226W, strain ADK1, stronger effect = lower value",0.983
same,normalized growth,"S. cerevisiae deletion strains, locus YDR477W, strain SNF1, stronger effect = lower value",0.95
same,normalized growth,"S. cerevisiae deletion strains, locus YER123W, strain YCK3, stronger effect = lower value",0.973
same,normalized growth,"S. cerevisiae deletion strains, locus YER133W, strain GLC7, stronger effect = lower value",0.915
same,normalized growth,"S. cerevisiae deletion strains, locus YFL009W, strain cdc4, stronger effect = lower value",0.977
same,normalized growth,"S. cerevisiae deletion strains, locus YFL029C, strain CAK1, stronger effect = lower value",0.974
same,normalized growth,"S. cerevisiae deletion strains, locus YFR003C, strain YPI1, stronger effect = lower value",0.984
same,normalized growth,"S. cerevisiae deletion strains, locus YFR019W, strain FAB1, stronger effect = lower value",0.961
same,normalized growth,"S. cerevisiae deletion strains, locus YFR028C, strain CDC14, stronger effect = lower value",0.971
same,normalized growth,"S. cerevisiae deletion strains, locus YGR040W, strain KSS1, stronger effect = lower value",0.938
same,normalized growth,"S. cerevisiae deletion strains, locus YGR052W, strain FMP48, stronger effect = lower value",1.06
same,normalized growth,"S. cerevisiae deletion strains, locus YGR092W, strain DBF2, stronger effect = lower value",0.89
same,normalized growth,[2],0.996
same,normalized growth,"S. cerevisiae deletion strains, locus YHR079C, strain IRE1, stronger effect = lower value",1.08
same,normalized growth,"S. cerevisiae deletion strains, locus YHR082C, strain KSP1, stronger effect = lower value",1.03
same,normalized growth,"S. cerevisiae deletion strains, locus YHR205W, strain SCH9, stronger effect = lower value",0.999
same,normalized growth,"S. cerevisiae deletion strains, locus YIL147C, strain SLN1, stronger effect = lower value",0.992
same,normalized growth,"S. cerevisiae deletion strains, locus YJL095W, strain BCK1, stronger effect = lower value",1.05
same,normalized growth,"S. cerevisiae deletion strains, locus YJL128C, strain PBS2, stronger effect = lower value",0.967
same,normalized growth,"S. cerevisiae deletion strains, locus YJL157C, strain FAR1, stronger effect = lower value",0.96
same,normalized growth,"S. cerevisiae deletion strains, locus YJR016C, strain ILV3, stronger effect = lower value",0.973
same,normalized growth,"S. cerevisiae deletion strains, locus YJR066W, strain TOR1 (second series), stronger effect = lower value",0.932
same,normalized growth,"S. cerevisiae deletion strains, locus YJR066W, strain TOR1, stronger effect = lower value",1.02
same,normalized growth,"S. cerevisiae deletion strains, locus YKL048C, strain ELM1, stronger effect = lower value",0.992
same,normalized growth,"S. cerevisiae deletion strains, locus YKL067W, strain YNK1, stronger effect = lower value",0.972
same,normalized growth,"S. cerevisiae deletion strains, locus YKL101W, strain HSL1, stronger effect = lower value",0.994
same,normalized growth,"S. cerevisiae deletion strains, locus YKL193C, strain SDS22, stronger effect = lower value",0.978
same,normalized growth,"S. cerevisiae deletion strains, locus YKL203C, strain TOR2, stronger effect = lower value",1.02
same,normalized growth,"S. cerevisiae deletion strains, locus YLR113W, strain HOG1, stronger effect = lower value",1.09
same,normalized growth,"S. cerevisiae deletion strains, locus YLR133W, strain CKI1, stronger effect = lower value",0.993
same,normalized growth,"S. cerevisiae deletion strains, locus YLR403W, strain SFP1, stronger effect = lower value",0.95
same,normalized growth,"S. cerevisiae deletion strains, locus YML070W, strain DAK1, stronger effect = lower value",0.957
same,normalized growth,"S. cerevisiae deletion strains, locus YMR001C, strain CDC5, stronger effect = lower value",0.971
same,normalized growth,"S. cerevisiae deletion strains, locus YMR205C, strain PFK2 (second series), stronger effect = lower value",0.987
same,normalized growth,"S. cerevisiae deletion strains, locus YMR277W, strain FCP1, stronger effect = lower value",0.973
same,normalized growth,"S. cerevisiae deletion strains, locus YNL006W, strain LST8, stronger effect = lower value",0.972
same,normalized growth,"S. cerevisiae deletion strains, locus YNL020C, strain ARK1, stronger effect = lower value",0.983
same,normalized growth,"S. cerevisiae deletion strains, locus YNL161W, strain CBK1, stronger effect = lower value",0.978
same,normalized growth,"S. cerevisiae deletion strains, locus YNL183C, strain NPR1, stronger effect = lower value",1.03
same,normalized growth,"S. cerevisiae deletion strains, locus YNL207W, strain RIO2, stronger effect = lower value",0.983
same,normalized growth,"S. cerevisiae deletion strains, locus YNL222W, strain SSU72, stronger effect = lower value",0.976
same,normalized growth,"S. cerevisiae deletion strains, locus YNL307C, strain MCK1 (second series), stronger effect = lower value",0.978
same,normalized growth,"S. cerevisiae deletion strains, locus YOL078W, strain AVO1, stronger effect = lower value",0.979
same,normalized growth,"S. cerevisiae deletion strains, locus YOL136C, strain PFK27, stronger effect = lower value",0.973
same,normalized growth,"S. cerevisiae deletion strains, locus YOR061W, strain CKA2, stronger effect = lower value",0.955
same,normalized growth,"S. cerevisiae deletion strains, locus YOR119C, strain RIO1, stronger effect = lower value",0.97
same,normalized growth,"S. cerevisiae deletion strains, locus YOR231W, strain MKK1, stronger effect = lower value",1.06
same,normalized growth,"S. cerevisiae deletion strains, locus YOR329C, strain SCD5, stronger effect = lower value",0.983
same,normalized growth,"S. cerevisiae deletion strains, locus YPL031C, strain PHO85, stronger effect = lower value",0.956
same,normalized growth,"S. cerevisiae deletion strains, locus YPL153C, strain RAD53, stronger effect = lower value",0.949
same,normalized growth,"S. cerevisiae deletion strains, locus YPL204W, strain HRR25, stronger effect = lower value",0.939
same,normalized growth,"S. cerevisiae deletion strains, locus YPL209C, strain IPL1, stronger effect = lower value",0.989
same,normalized growth,"S. cerevisiae deletion strains, locus YPL256C, strain CLN2, stronger effect = lower value",1.08
same,normalized growth,"S. cerevisiae deletion strains, locus YPR025C, strain CCL1, stronger effect = lower value",0.987
same,normalized growth,"S. cerevisiae deletion strains, locus YPR106W, strain ISR1, stronger effect = lower value",0.994
same,normalized growth,"S. cerevisiae deletion strains, locus YPR111W, strain DBF20, stronger effect = lower value",0.986
same,normalized growth,"S. cerevisiae deletion strains, strain NNK1, stronger effect = lower value",0.999
same,normalized growth,"S. cerevisiae deletion strains, strain TSCII, stronger effect = lower value",0.981
